What all share (assay): DAPPL (digital affinity profiling via proximity ligation, sequencing); 10 mM Tris-HCl pH 7.5, 50 mM NaCl, 1 mM DTT, 4% glycerol, room temperature, 30 min; GST-TFs on glutathione beads, 16-mer random dsDNA library, 0.1% formaldehyde crosslink after washing; high values mean tight binding
Experiment [1] deals with T1, FEV (Homo sapiens, UniProt Q99581 1-238).
T1 sequence: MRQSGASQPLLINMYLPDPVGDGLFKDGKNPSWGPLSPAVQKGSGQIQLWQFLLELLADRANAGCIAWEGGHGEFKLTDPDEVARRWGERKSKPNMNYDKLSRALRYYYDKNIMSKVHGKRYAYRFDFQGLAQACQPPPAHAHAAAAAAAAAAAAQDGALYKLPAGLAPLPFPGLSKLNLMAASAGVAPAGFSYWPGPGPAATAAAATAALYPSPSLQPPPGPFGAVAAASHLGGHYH
The settings on record: protein: recombinant; tags: N-terminal GST; dsDNA, one strand shown. The method in brief: (§1)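 Pools were built from human transcription factors expressed in yeast as GST fusions, captured on glutathione beads and DNA-barcoded, along with a tag-only sample. Incubation with 200 nmole of a 16-mer random double-stranded DNA library lasted 30 min at room temperature in Tris/NaCl/DTT/glycerol buffer, and was followed by washing, 0.1% formaldehyde crosslinking, proximity ligation, PCR amplification and Illumina NextSeq500 sequencing. Binding signal is the quotient of each hexamer's read frequency for a factor and its frequency for the tag-only sample.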

Experiment [2] concerns the target ETV5 (Homo sapiens, UniProt P41161 1-510). Conditions: protein: recombinant; tags: N-terminal GST; dsDNA, one strand shown. The method in brief:
as §1

Experiment [3] deals with HSF1 (Homo sapiens, UniProt Q00613 1-529). The settings on record: protein: recombinant; tags: N-terminal GST; chain copies: 3; dsDNA, one strand shown. The method in brief: as §1
The target of experiment [4] is T2, SPIC (Homo sapiens, UniProt Q8N5J4 1-248).
T2 sequence: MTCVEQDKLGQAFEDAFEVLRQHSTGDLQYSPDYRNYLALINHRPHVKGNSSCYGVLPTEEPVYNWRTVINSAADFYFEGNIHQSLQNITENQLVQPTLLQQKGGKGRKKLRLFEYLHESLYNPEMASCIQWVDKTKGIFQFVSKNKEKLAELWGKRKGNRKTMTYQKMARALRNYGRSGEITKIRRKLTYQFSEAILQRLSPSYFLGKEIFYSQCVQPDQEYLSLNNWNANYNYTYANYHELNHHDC
The settings on record: protein: recombinant; tags: N-terminal GST; dsDNA, one strand shown. The method in brief:
as §1

The target in experiment [5] is ELF4 (Homo sapiens, UniProt Q99607 1-663). Conditions: protein: recombinant; tags: N-terminal GST; dsDNA, one strand shown. The method in brief: as §1
In experiment [6] the target is T3, ELK4 (Homo sapiens, UniProt P28324-2 1-405).
T3 sequence: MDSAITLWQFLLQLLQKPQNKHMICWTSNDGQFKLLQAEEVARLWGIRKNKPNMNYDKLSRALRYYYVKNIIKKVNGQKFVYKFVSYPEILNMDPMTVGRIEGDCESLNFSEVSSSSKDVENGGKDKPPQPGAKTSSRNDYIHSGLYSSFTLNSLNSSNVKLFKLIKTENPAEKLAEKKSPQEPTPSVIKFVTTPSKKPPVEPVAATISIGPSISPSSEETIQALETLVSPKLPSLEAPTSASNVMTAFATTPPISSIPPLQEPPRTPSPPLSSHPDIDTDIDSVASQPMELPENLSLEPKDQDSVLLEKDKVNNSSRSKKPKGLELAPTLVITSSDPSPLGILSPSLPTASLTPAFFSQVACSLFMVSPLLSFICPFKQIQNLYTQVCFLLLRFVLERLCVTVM
The settings on record: protein: recombinant; tags: N-terminal GST; dsDNA, one strand shown. The method in brief:
as §1

Experiment [7] concerns the target T4, ETV2 (Homo sapiens, UniProt O00321 1-342).
T4 sequence: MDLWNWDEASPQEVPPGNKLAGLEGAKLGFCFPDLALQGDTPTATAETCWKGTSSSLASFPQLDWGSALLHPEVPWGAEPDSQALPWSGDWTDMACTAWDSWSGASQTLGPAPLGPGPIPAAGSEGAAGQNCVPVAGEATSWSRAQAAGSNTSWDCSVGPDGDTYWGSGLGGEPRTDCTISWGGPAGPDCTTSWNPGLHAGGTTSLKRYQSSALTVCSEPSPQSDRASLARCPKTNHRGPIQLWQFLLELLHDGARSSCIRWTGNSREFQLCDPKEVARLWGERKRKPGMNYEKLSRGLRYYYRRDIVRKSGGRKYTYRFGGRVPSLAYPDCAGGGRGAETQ
Conditions: protein: recombinant; tags: N-terminal GST; dsDNA, one strand shown. The method in brief:
as §1

Experiment [8] has as its target T5, ELF3 (Homo sapiens, UniProt P78545 1-371).
T5 sequence: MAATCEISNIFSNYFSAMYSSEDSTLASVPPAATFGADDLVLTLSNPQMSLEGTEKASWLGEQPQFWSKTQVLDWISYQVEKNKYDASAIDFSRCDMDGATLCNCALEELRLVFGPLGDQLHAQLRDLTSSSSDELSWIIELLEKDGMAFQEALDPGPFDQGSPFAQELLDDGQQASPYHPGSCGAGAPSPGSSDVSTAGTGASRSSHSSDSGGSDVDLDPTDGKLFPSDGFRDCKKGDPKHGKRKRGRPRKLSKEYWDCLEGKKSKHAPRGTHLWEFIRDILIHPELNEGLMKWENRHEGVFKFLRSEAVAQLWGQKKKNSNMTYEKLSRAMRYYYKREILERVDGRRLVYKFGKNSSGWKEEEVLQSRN
Conditions: protein: recombinant; tags: N-terminal GST; dsDNA, one strand shown. The method in brief:
as §1

Experiment [9] addresses CRX (Homo sapiens, UniProt O43186 1-299). The settings on record: protein: recombinant; tags: N-terminal GST; dsDNA, one strand shown. The method in brief:
as §1

Experiment [10] addresses ETV1 (Homo sapiens, UniProt P50549 1-477). Conditions: protein: recombinant; tags: N-terminal GST; dsDNA, one strand shown. The method in brief: as §1
Experiment [11] has as its target T6, ERF (Homo sapiens, UniProt P50548 1-548).
T6 sequence: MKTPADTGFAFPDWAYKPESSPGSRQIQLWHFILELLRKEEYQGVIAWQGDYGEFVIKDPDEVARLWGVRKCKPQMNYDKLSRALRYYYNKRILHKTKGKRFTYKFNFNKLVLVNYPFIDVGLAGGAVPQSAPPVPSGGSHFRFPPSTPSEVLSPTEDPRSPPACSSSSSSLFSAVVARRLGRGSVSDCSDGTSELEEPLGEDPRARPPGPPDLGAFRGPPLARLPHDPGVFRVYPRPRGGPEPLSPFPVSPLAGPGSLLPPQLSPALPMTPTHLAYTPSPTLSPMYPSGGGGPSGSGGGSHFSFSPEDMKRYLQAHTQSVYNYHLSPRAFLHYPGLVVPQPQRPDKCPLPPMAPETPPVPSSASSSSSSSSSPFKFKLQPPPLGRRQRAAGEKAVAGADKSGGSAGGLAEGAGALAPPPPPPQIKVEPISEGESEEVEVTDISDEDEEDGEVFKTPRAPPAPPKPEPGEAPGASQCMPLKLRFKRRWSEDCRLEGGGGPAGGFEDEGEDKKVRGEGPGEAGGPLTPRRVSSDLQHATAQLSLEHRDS
Conditions: protein: recombinant; tags: N-terminal GST; dsDNA, one strand shown. The method in brief:
as §1

The target of experiment [12] is T7, ETV3L (Homo sapiens, UniProt Q6ZN32 1-361).
T7 sequence: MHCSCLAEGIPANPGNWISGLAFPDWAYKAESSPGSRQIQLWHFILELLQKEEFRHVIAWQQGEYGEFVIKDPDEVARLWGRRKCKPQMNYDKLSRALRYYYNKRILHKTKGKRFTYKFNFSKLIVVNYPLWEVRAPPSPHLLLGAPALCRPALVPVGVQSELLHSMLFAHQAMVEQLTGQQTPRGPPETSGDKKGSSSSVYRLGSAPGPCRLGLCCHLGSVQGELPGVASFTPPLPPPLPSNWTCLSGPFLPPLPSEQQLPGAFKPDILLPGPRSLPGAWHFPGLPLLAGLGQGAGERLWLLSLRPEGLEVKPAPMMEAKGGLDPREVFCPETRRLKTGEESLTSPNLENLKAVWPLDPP
The settings on record: protein: recombinant; tags: N-terminal GST; dsDNA, one strand shown. The method in brief: as §1

For experiment [13], the target named is T8, ETS2 (Homo sapiens, UniProt P15036 1-469).
T8 sequence: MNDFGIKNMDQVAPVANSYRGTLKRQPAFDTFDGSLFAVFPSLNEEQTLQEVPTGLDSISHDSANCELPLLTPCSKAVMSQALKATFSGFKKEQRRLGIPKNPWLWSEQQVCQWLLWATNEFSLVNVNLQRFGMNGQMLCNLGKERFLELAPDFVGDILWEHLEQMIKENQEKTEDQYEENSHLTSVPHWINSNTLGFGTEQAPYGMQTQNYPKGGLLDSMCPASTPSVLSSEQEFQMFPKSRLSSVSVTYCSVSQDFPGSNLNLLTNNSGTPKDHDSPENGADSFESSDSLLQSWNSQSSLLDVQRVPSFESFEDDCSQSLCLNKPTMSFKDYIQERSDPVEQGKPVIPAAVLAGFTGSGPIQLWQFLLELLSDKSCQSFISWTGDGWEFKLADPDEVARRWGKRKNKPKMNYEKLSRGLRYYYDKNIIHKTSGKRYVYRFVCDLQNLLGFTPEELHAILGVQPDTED
Conditions: protein: recombinant; tags: N-terminal GST; dsDNA, one strand shown. The method in brief:
as §1

The target in experiment [14] is T9, SPDEF (Homo sapiens, UniProt O95238 1-335).
T9 sequence: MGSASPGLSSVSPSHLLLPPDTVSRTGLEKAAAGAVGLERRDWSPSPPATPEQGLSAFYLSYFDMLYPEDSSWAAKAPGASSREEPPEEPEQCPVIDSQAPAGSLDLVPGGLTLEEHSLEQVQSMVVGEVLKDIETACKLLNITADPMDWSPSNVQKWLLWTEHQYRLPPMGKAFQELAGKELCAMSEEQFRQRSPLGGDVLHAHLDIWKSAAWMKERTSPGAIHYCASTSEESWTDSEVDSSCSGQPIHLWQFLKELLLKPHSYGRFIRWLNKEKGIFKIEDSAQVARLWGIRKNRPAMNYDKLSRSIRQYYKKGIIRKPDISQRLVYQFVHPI
Conditions: protein: recombinant; tags: N-terminal GST; dsDNA, one strand shown. The method in brief:
as §1

Experiment [15] concerns the target T10, ETV7 (Homo sapiens, UniProt Q9Y603 1-341).
T10 sequence: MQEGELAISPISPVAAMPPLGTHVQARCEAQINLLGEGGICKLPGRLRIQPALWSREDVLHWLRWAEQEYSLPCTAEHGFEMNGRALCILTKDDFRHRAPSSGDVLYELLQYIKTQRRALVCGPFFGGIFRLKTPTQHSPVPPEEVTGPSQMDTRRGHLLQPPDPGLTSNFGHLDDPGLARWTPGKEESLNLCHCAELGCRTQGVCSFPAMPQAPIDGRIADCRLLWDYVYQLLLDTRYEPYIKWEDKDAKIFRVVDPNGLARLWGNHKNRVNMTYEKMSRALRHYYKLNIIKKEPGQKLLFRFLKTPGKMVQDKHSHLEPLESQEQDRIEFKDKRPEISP
The settings on record: protein: recombinant; tags: N-terminal GST; dsDNA, one strand shown. The method in brief: as §1

Experiment [16] concerns the target T11, ELF5 (Homo sapiens, UniProt Q9UKW6-2 1-255).
T11 sequence: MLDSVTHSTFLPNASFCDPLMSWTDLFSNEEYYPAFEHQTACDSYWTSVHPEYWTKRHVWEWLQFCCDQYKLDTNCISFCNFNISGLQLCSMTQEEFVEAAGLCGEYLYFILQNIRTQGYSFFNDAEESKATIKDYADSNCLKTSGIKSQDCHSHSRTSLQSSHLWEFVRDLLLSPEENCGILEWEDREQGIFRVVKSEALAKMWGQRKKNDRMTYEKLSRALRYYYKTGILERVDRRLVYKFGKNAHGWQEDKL
Conditions: protein: recombinant; tags: N-terminal GST; dsDNA, one strand shown. The method in brief: as §1

The target of experiment [17] is T12, ETV3 (Homo sapiens, UniProt P41162-2 1-143).
T12 sequence: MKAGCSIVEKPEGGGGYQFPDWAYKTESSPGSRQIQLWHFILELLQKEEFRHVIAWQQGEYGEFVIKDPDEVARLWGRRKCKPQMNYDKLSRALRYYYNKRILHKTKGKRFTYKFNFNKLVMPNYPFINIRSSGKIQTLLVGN
Conditions: protein: recombinant; tags: N-terminal GST; dsDNA, one strand shown. The method in brief:
as §1

In experiment [18] the target is ETV6 (Homo sapiens, UniProt P41212 1-452). Conditions: protein: recombinant; tags: N-terminal GST; dsDNA, one strand shown. The method in brief: as §1
Chain of ETV6 (P41212 whole entry): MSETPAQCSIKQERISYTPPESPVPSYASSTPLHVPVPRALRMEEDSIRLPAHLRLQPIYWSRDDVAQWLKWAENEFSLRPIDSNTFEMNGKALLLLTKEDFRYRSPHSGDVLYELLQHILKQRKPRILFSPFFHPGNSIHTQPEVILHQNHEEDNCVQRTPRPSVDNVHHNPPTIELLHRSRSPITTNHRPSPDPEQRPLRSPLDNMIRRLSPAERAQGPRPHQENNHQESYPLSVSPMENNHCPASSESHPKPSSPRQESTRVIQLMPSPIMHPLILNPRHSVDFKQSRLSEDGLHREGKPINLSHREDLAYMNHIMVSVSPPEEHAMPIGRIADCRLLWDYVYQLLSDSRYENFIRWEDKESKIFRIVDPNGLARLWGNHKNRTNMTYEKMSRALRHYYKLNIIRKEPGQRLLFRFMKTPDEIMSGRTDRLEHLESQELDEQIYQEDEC

Chain of CRX (O43186 whole entry): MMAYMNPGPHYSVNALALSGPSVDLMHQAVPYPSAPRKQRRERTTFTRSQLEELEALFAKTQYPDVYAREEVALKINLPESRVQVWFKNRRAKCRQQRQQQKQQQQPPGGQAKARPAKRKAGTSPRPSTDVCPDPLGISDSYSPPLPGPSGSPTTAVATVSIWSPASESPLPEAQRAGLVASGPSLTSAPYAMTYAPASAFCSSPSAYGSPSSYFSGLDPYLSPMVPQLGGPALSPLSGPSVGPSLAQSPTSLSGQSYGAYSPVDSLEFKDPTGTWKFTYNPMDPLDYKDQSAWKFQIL
Chain of ETV5 (P41161 whole entry): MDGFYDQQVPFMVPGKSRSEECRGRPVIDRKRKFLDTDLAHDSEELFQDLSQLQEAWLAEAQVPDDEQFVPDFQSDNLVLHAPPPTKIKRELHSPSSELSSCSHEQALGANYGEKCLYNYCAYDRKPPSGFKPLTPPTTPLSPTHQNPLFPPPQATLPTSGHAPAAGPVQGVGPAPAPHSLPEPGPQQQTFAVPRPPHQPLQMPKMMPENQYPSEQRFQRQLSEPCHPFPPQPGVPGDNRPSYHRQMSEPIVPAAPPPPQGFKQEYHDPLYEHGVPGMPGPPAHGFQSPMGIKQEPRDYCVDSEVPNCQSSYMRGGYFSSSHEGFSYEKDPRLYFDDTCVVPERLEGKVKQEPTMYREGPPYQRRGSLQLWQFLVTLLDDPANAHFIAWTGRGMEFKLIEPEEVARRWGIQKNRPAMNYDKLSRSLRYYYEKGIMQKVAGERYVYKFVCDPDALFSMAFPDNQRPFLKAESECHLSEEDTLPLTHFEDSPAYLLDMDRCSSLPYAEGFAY
Chain of ETV1 (P50549 whole entry): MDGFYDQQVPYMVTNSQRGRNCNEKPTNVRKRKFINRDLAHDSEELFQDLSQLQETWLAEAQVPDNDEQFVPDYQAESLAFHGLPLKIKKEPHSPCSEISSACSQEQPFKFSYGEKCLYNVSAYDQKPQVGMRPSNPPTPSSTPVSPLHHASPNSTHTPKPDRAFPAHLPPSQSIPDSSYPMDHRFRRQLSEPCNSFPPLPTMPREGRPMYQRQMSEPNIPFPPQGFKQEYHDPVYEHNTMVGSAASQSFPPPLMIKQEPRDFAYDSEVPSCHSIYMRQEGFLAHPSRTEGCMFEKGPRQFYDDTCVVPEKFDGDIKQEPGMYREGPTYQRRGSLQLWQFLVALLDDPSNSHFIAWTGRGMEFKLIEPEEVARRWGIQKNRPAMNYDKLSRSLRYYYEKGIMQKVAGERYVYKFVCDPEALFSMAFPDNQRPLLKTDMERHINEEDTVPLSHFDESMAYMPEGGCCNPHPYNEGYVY
Chain of HSF1 (Q00613 whole entry): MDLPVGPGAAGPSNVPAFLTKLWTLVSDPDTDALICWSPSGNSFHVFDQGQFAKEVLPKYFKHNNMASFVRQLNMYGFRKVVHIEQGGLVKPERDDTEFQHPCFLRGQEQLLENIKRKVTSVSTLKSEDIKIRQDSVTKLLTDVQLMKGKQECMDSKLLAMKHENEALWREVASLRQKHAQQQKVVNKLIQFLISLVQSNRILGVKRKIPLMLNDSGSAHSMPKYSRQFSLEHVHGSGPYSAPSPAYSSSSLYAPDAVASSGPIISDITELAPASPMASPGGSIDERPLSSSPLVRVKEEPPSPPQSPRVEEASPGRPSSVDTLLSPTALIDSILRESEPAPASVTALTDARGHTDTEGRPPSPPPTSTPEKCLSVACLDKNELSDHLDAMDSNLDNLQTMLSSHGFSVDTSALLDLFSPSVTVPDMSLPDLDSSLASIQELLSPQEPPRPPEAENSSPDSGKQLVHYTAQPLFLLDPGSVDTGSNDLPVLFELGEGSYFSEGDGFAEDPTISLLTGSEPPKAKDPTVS
Chain of ELF4 (Q99607 whole entry): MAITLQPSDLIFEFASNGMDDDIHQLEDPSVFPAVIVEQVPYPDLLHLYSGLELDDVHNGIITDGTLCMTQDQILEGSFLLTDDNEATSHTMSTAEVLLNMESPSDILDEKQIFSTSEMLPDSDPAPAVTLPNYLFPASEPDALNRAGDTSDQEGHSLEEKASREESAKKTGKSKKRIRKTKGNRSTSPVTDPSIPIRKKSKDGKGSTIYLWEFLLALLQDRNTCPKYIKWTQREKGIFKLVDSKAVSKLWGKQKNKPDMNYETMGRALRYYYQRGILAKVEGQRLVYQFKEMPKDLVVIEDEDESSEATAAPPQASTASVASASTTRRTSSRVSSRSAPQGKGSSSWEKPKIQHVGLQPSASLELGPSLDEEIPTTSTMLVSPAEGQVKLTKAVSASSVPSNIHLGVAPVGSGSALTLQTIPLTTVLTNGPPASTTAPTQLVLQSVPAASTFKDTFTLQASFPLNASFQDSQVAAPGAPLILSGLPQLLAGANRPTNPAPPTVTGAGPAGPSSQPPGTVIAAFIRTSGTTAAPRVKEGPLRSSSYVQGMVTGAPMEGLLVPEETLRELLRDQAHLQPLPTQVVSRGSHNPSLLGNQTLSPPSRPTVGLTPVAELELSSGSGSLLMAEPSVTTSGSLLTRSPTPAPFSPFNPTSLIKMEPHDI

For TTCCAC, the binding signal in experiment [1] is 1.37 fold enrichment (6-mer frequency, TF over GST control); in [2] it was 1.41 fold enrichment (6-mer frequency, TF over GST control); in experiment [3], 1.83 fold enrichment (6-mer frequency, TF over GST control); in experiment [4] it was 1.57 fold enrichment (6-mer frequency, TF over GST control); in [5] it was 1.42 fold enrichment (6-mer frequency, TF over GST control); in [6] it was 1.39 fold enrichment (6-mer frequency, TF over GST control). In addition, the binding signal was 1.42 fold enrichment (6-mer frequency, TF over GST control) in experiment [7]; 1.38 fold enrichment (6-mer frequency, TF over GST control) in experiment [8]; 1.26 fold enrichment (6-mer frequency, TF over GST control) in experiment [9]; 1.38 fold enrichment (6-mer frequency, TF over GST control) in experiment [10]; 1.38 fold enrichment (6-mer frequency, TF over GST control) in experiment [11]; 1.54 fold enrichment (6-mer frequency, TF over GST control) in [12]. For the same sequence, the binding signal in experiment [13] is 1.44 fold enrichment (6-mer frequency, TF over GST control); in experiment [14] it was 1.36 fold enrichment (6-mer frequency, TF over GST control); in experiment [15], 1.31 fold enrichment (6-mer frequency, TF over GST control); in experiment [16] it was 1.51 fold enrichment (6-mer frequency, TF over GST control); in experiment [17], 1.46 fold enrichment (6-mer frequency, TF over GST control); in [18] it was 1.47 fold enrichment (6-mer frequency, TF over GST control).

These data come from article PMC7862700, “An all-to-all approach to the identification of sequence-specific readers for epigenetic DNA modifications on cytosine”.
